Bioassay records as filed in PubChem.
SF-1 inh = blocks the human nuclear receptor SF-1; Q13285; CHO-K1 Gal4-SF-1 LBD luciferase reporter; AID 525; hit rate 0.55% among 65,000; inhibition, % at 10 µM;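 active = inhibition above the mean inhibition of all tested compounds plus 3 SD, cut at about 48% in these data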;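 also: 0% = SF-1 transfected cells with DMSO and 100% = mock-transfected cells lacking SF-1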
Target sequence (Q13285 whole entry, looked up, the tested form may be a part): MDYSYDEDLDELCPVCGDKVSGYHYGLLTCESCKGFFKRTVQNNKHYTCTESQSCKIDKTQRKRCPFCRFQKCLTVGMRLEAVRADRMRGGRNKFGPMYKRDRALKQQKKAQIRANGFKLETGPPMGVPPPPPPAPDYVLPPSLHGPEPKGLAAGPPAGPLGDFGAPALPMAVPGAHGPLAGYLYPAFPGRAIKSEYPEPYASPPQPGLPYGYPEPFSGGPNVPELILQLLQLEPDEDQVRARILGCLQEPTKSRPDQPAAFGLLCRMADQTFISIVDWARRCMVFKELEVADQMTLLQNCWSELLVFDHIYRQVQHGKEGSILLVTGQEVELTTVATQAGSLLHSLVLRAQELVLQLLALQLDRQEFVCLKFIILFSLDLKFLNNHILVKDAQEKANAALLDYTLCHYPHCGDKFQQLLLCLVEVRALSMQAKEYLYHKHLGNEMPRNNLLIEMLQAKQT
Numbers without * were called inactive. Only a selection was taken, and hits are over-represented in it overall.

SMILES	SF-1 inh
COc1ccccc1NC(=O)CSc1nnc(-c2ccc(C)cc2)o1	-56.6
Cc1c(C(=O)O)sc(=S)n1CCOc1ccccc1	15.7
CCn1ccnc1C(O)c1cccc(OC)c1OC (stereo not drawn)	-8.2
COc1c(C)cccc1C(=O)Nc1ccc(CN2CCOCC2)cc1	-62.2
CCOC(=O)C1CCN(S(=O)(=O)c2c(C)[nH]c(=O)[nH]c2=O)CC1	-10.0
COC(=O)c1ccc2c(=O)n(CCN3CCOCC3)c(SCC(=O)NC3CCCCC3)nc2c1	-8.4
CCc1ccc(C(=O)NCc2cccs2)s1	-70.5
Oc1ccc(N2CCN(c3ncnc4sc5c(c34)CCC5)CC2)cc1	49.9*
c1ccc(-c2nc(N3CCCCCC3)c3ccccc3n2)nc1	86.4*
Nc1nc(Cl)nc2c1ncn2[C@H]1C[C@H](O)[C@@H](CO)O1	79.3*
CS(=O)(=O)N1CCC(C(=O)NCc2ccco2)CC1	9.5
COc1ccc(C2(CN(C(C)=O)C(C)=O)CCCC2)cc1OC	3.2
CCCNC(=O)c1cc(-c2ccc(Br)cc2)on1	-57.8
O=C(OCC#CCSc1nc2ccccc2o1)c1ccco1	-23.5
CCc1ccc2oc(-c3cc(N)cc(C)c3O)nc2c1	-38.9
COc1ccccc1-c1cn(S(=O)(=O)c2ccc(F)cc2)nc1N	9.4
Cc1cccc(NC(=O)c2oc3c(c2C)C(=O)CC(C)(C)C3)n1	-9.9
CNC(=O)Nc1ccccc1NC(=O)NC	13.3
O=C(CSc1n[nH]c(-c2ccncc2)n1)NC1CCS(=O)(=O)C1 (stereo not drawn)	10.5
CCC(C)NS(=O)(=O)c1ccc(NC(=O)c2c(-c3ccccc3)noc2C)cc1 (stereo not drawn)	-11.0
CC(=O)NC1Sc2ccccc2N=C1c1ccccc1 (stereo not drawn)	-59.2
COc1cccc(-c2cc(C(=O)NCCN3CCOCC3)no2)c1	1.0
O=S(=O)(c1ccccc1)c1cccc(S(=O)(=O)N2CCCCC2)c1	0.0
CC(=O)c1ccc(OCC(O)CN2CCN(Cc3ccc4c(c3)OCO4)CC2)cc1 (stereo not drawn)	-27.0
O=C(CCC1CCCCC1)NCc1ccncc1	15.0
SMILES	SF-1 inh
O=C(CSc1ccccn1)N1CCN(c2ccccc2)CC1	-1.0
COc1ccc(-n2ccnc2SCC(=O)NCc2ccc3c(c2)OCO3)cc1	-6.1
Cc1cc(-c2ccccc2)nc(N2CCC(C(=O)NC(C)C)CC2)n1	-96.8
COc1ccc(-c2nc(C#N)c(NCCc3ccccc3)o2)cc1OC	-77.7
Cc1ccc(C(=O)/C=C/Nc2ccccn2)cc1	82.8*
COc1ccc2c(c1)[nH]c1c(N3CCN(Cc4ccc5c(c4)OCO5)CC3)ncnc12	74.1*
COc1cc(C(=O)Oc2c(CN3CCOCC3)cc(Cl)c3cccnc23)cc(OC)c1OC	55.4*
COc1ccc(C)cc1NC(=O)c1cc2c(CO)cnc(C)c2oc1=N	-24.3
FC(F)(F)C(F)(F)C(F)(F)c1nnc2ccc(N3CCOCC3)nn12	7.9
c1ccc(-c2cccc(-c3ccccn3)n2)nc1	87.1*
CCC1CCc2c(sc(NC(=O)c3ccoc3C)c2C(N)=O)C1 (stereo not drawn)	-33.3
c1ccc2sc(NC3=NCN(Cc4ccc5c(c4)OCO5)CN3)nc2c1	7.4
C=CCOC(=O)c1sc(NC(=O)c2ccco2)nc1C	-92.6
O=c1oc2ccccc2cc1NCc1ccccc1O	-7.9
COC(=O)COc1ccc(S(=O)(=O)NCc2ccncc2)cc1	17.3
CC(=O)CC1(O)C(=O)N(CN2CCN(c3ccccc3)CC2)c2ccccc21 (stereo not drawn)	-0.2
CC(=O)Nc1ccc(-n2c(C)c(C(C)=O)c(C(C)=O)c2C)cc1	15.7
O=C1C2CC=CCC2C(=O)N1c1n[nH]c(Cc2ccccc2)n1 (stereo not drawn)	1.4
Cc1nc2nc(-c3ccccc3)cn2nc1C	54.7*
CN(C1CCS(=O)(=O)C1)S(=O)(=O)c1ccc(C2CCCCC2)cc1 (stereo not drawn)	6.4
O=S(=O)(NC1CCCCC1)c1cccc(-c2nnc(-c3ccccc3)o2)c1	8.0
CCCCn1c2c(c(=O)n(C)c1=O)C(c1ccc(OC)cc1)N1CCCCCC1=N2 (stereo not drawn)	49.2*
CN1/C(=C/C(=O)c2nc(S(C)(=O)=O)ncc2Cl)C(C)(C)c2ccccc21	60.6*
O=C(Nc1ccc(-c2cn3ccsc3n2)cc1)c1ccc(F)c(S(=O)(=O)N2CCOCC2)c1	-57.1
O=S(=O)(/C=C/c1ccccc1)n1cnc2ccccc21	5.2
SMILES	SF-1 inh
CCOc1ccc(-c2noc(CCC(=O)O)n2)cc1	53.2*
O=C(Nc1ccc2c(c1)OCO2)c1ccc(COc2ccc3c(c2)CCC3)o1	-60.7
CCCN(Cc1ccccc1)C(=O)Nc1ccc2c(c1)nnn2C	-32.9
Cc1ccc(-c2noc(CCCC(=O)N3CCOCC3)n2)cc1	2.1
c1coc(-c2nnc(NC3=NCCC3)o2)c1	-61.4
O=C(Nc1ccc2c(c1)OCO2)c1c(Cl)nc2sccn12	-66.1
COc1cc(C2C(C#N)=C(N)Oc3cc(N)ccc32)cc(OC)c1OC (stereo not drawn)	62.9*
CCOC(=O)C1=C(C)N(C)C(C)=C(C(=O)OCC)C1c1cccnc1	-15.5
CC(C(=O)N1CCCCC1)N1C(=O)c2ccccc2C1=O (stereo not drawn)	4.4
O=S(=O)(Nc1cccnc1)c1ccc2c(c1)OCCO2	2.8
CCOC(=O)Cc1cn2c(=O)cc(CSCC(=O)Nc3ccc(C)c(C)c3)nc2s1	-4.7
COc1ccc(NC(=O)Cn2c(=O)sc3ccccc32)c(OC)c1	12.1
Cc1cccc(N2CCN(C(=O)CSCc3c(C)noc3C)CC2)c1C	49.9*
CC(C)OC(=O)c1ccc(NC(=O)C2C3CC4OC(=O)C2C4C3)cc1 (stereo not drawn)	-56.4
Cc1cccc(-n2ncc3c(N(C)C4CCCCC4)ncnc32)c1	77.2*
Cn1c(-c2ccc3ccccc3n2)nc2cnccc21	-64.6
CCCc1[nH]nc2c1C1(C(=O)N(CC)c3ccccc31)C(C#N)=C(N)O2 (stereo not drawn)	11.6
COC(=O)Cn1c(C)nc2c(sc3nc(C)cc(C)c32)c1=O	-50.1
O=C(c1ccccc1)c1c[nH]c2cc3c(cc2c1=O)OCCO3	-50.0
Cn1c(=O)c2nc(-c3ccc(Cl)cc3Cl)oc2c2ccccc21	-13.3
COC1Cc2ccccc2N(C(=O)N2CCN(CCO)CC2)c2ccccc21 (stereo not drawn)	0.0
CC1CCc2nc(NC(=O)c3ccco3)sc2C1 (stereo not drawn)	63.6*
Cn1cccc1C(=O)NC(=O)CSc1nc2ccccc2s1	0.0
Cc1cccc(-n2ncc3c(NCc4ccccc4)ncnc32)c1	-82.3
c1cn(CC2(Cn3ccnc3)COC2)cn1	-7.6
SMILES	SF-1 inh
CCOc1ccccc1N(CC(=O)Nc1ccc(C)cc1)S(C)(=O)=O	1.7
COc1ccccc1-c1nnc(Nc2nc3c(OC)cccc3s2)o1	67.0*
Cc1ccc(OCc2nc(-c3ccccc3)no2)c(C)c1	-58.8
COc1ccc(OC)c(NC(=O)CSc2nnc(CNc3ccc(F)cc3)o2)c1	-9.5
COc1ccc(-n2ncc3c(N(C)C4CCCCC4)ncnc32)cc1	74.1*
Cc1cc(/C=N/n2cnnc2)c(C)n1-c1ccc(OCc2ccc(F)cc2)cc1	85.7*
CCN(C1CCCCC1)S(=O)(=O)c1ccc(S(=O)(=O)NCc2ccncc2)cc1	52.3*
O=C(Cn1nc(Cc2ccncc2)c2ccccc2c1=O)N1CCc2ccccc2C1	11.5
CCOc1ccc(-c2cc(CCCC(=O)Nc3cc(OC)ccc3OC)no2)cc1	56.8*
CC(C)C1N=C2c3ccccc3N=C(SCc3cc(=O)n4ccccc4n3)N2C1=O (stereo not drawn)	28.2
O=C(Nc1nccs1)c1ccc(NC(=O)c2ccco2)cc1	-55.9
O=C(NCCCN1CCCCCC1)c1ccc2c(c1)NC(=O)C(N1CCOCC1)S2 (stereo not drawn)	7.7
N#CC(C#N)=c1ccc2c(c1)NC1(CCCCC1)N=2	64.6*
Cc1ccc(N=Cc2ccc[nH]2)c(O)c1	-9.0
CN(C)S(=O)(=O)c1ccc(C(=O)N2CCC(c3nc4ccccc4o3)CC2)cc1	-5.9
